Reference: PubChem BioAssay (NCATS)
Records with an inconclusive call do not appear. Active and inactive are the calls of the source. The call rests on the fitted dose curve; in most records, active means well fitted inhibition curve with a large enough effect; inconclusive means small, poorly fitted or top-dose-only effect; inactive means no such curve, though single readings can be large or run the other way.

test: qHTS Screen of the MIPE 4.0 Collection Against Ewings Sarcoma (EW8) (AID 1259255); settings: EW8 Ewing sarcoma viability, CellTiter-Glo, 48 h; series mostly up to 45.8 µM; further: nearly all actives have a fitted effect of over 35% in size
Description: There is a large unmet medical need for treatments for Ewing sarcoma, a pediatric sarcoma. We sought to identify compounds that inhibited Ewing sarcoma cells in vitro with the goal to then test promising drugs in two drug combinations in vitro to look for synergistic drug combinations. Promising combinations would then proceed to additional validation, including in vivo testing.
Using the NCATS developed oncology compound library called the Mechanism of Interrogation Plate (MIPE), four Ewing sarcoma cell lines were evaluated (TC32, TC71, RDES, EW8). Compounds, in a 12-point titration series, were incubated with cells for 48 hours and the read out was cell viability (CellTiter-Glo from Promega). These initial experiments were used to select appropriate concentrations of each single agent for subsequent two-drug matrix combinations such that the concentrations in the matrices would span both activity and non-activity.
Cells, in the log phase of growth, were seeded in 5 uL of RPMI plus 5% FBS, […] L-glutamine, 100 U/ml penicillin and 100 ug/ml streptomycin into 1536-well solid-bottom white tissue culture treated Greiner Bio One Plates (789173-F) using a MultiDrop Combi (Thermofisher Scientific) dispenser and a small sterile cassette. One column was media alone to be used as a :"no cells" control. The plates were then covered with sterilized stainless steel gasketed lids from Kalypsys. After allowing cells to attach for 4 hours, 23 nL of test compound or control (negative control DMSO and positive control 9.2 uM Bortezomib-final) were added from a 1536-well polypropylene compound source plate to each well using a 1536 head pin tool from Kalypsys. Cells were then incubated for 48 hours at 37C, 95% relative humidity and 5% CO2. After 48 hours, plates were removed from the incubator and 3 uL of CellTiter-Glo (Promega) was added using an Aurora Flying Reagent Dispenser Bioraptor. Plates were incubated at room temperature for 10 minutes prior to reading the luminescence on the Viewlux (PerkinElmer). The relative luciferase units are used to calculate the percent activity using the activity of DMSO in the cells and no cells columns for normalization of no inhibition and full inhibition respectively.
Potency means the concentration at half of the fitted maximal effect.

Compound	Potency
N[C@@H](Cc1ccc(N(CCCl)CCCl)cc1)C(=O)O	3.32 µM (active)
C#CCN(C)[C@H](C)Cc1ccccc1	inactive
COC[C@@H](NC(C)=O)C(=O)NCc1ccccc1	inactive
CN1CCN(C(=O)O[C@H]2c3nccnc3C(=O)N2c2ccc(Cl)cn2)CC1	inactive
CN(C)CCc1ccc(O)cc1	inactive
CN(C)[C@@H]1C(=O)C(C(N)=O)=C(O)[C@@]2(O)C(=O)C3=C(O)c4c(O)cccc4[C@@](C)(O)[C@H]3C[C@@H]12	11.8 µM (active)
Fc1ccc(C(OCCN2CCN(CCCc3ccccc3)CC2)c2ccc(F)cc2)cc1	20.9 µM (active)
CNCC(O)c1ccc(O)cc1 (centres undefined)	inactive
CC(O)(CS(=O)(=O)c1ccc(F)cc1)C(=O)Nc1ccc(C#N)c(C(F)(F)F)c1 (centres undefined)	3.72 µM (active)
C[C@@H]1O[C@@H](O[C@H]2C[C@@H](O)[C@]3(CO)[C@H]4[C@H](O)C[C@]5(C)[C@@H](C6=CC(=O)OC6)CC[C@]5(O)[C@@H]4CC[C@]3(O)C2)[C@H](O)[C@H](O)[C@H]1O	0.0372 µM (active)
Cn1cc(C2=C(c3cn(C4CCN(Cc5ccccn5)CC4)c4ccccc34)C(=O)NC2=O)c2ccccc21	10.5 µM (active)
C[C@@H]1[C@@H](C(=O)C[C@H]2O[C@@H]3O[C@]4(C)CC[C@@H]5[C@H](C)CC[C@@H]([C@H]2C)[C@@]35OO4)O[C@@H]2O[C@]3(C)CC[C@H]4[C@H](C)CC[C@@H]1[C@@]24OO3	0.743 µM (active)
O=C(O)C(=O)c1cn(Cc2ccccc2)c2ccc(-c3ccc(OC(F)(F)F)cc3)cc12	inactive
CC(C)CC(N(C)C)C1(c2ccc(Cl)cc2)CCC1 (centres undefined)	18.7 µM (active)
C=C(C)[C@H]1Cc2c(ccc3c2O[C@@H]2COc4cc(OC)c(OC)cc4[C@@H]2C3=O)O1	2.96 µM (active)
CCCC(C)(COC(N)=O)COC(=O)NC(C)C (centres undefined)	inactive
Cc1sc2c(c1C)C(c1ccc(Cl)cc1)=N[C@@H](CC(=O)OC(C)(C)C)c1nnc(C)n1-2	16.6 µM (active)
O=P1(NCCCl)OCCCN1CCCl (centres undefined)	20.9 µM (active)
CN(C)CCN(C)CCc1ccc(Cl)c(Cl)c1	inactive
Cc1cccc(C)c1NC(=O)CN1CCCC1=O	inactive
O=C1CC[C@@]2(O)[C@H]3Cc4ccc(O)c5c4[C@@]2(CCN3CC2CC2)[C@H]1O5	inactive
COc1ccc(C(CN(C)C)C2(O)CCCCC2)cc1 (centres undefined)	26.4 µM (active)
COc1ccc(C(=O)c2c(C)n(CCN3CCOCC3)c3ccccc23)cc1	inactive
C[C@@H]1[C@@H](CC(C[C@H]2O[C@@H]3O[C@]4(C)CC[C@@H]5[C@H](C)CC[C@@H]([C@H]2C)[C@@]35OO4)C[S+](=O)([O-])c2ccc(COC(=O)N(C)C)cc2)O[C@@H]2O[C@]3(C)CC[C@H]4[C@H](C)CC[C@@H]1[C@@]24OO3 (some centres undefined)	0.264 µM (active)
